Data on eight compounds can be found in PubChem BioAssay (Tox21).

A short description of assay [1]: qHTS assay for small molecule agonists of the p53 signaling pathway (AID 651631; calls by dose curve; further: potency means the concentration at half of the fitted maximal effect; nearly all actives have a fitted effect of over 15% in size). An outline of the steps: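 HCT-116 cells carrying a beta-lactamase reporter under p53 response elements were dosed with compound for 16 h at 37 °C. LiveBLAzer B/G FRET substrate was then added for 2 h at room temperature, and fluorescence intensity was read to detect pathway agonism.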

Assay [2] is described as follows: qHTS assay to test for compound auto fluorescence at 535 nm (green) in HepG2 cells (AID 720675). Further: on the % scale 0 is the no-effect control and ±100 the full control effect.
The nature of assay [3]: qHTS assay to test for compound auto fluorescence at 590 nm (red) in HEK293 cells (AID 720679). Further: on the % scale 0 is the no-effect control and ±100 the full control effect. An outline of the steps: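 Red autofluorescence, HEK293 cells: 2,000 cells/well; attach 4-5 hr 37C; add 23 nL cpd or DMSO; incubate o/n 37C 5% CO2; read Ex540/Em590; Rose Bengal sodium reference.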
The nature of assay [4]: qHTS assay to test for compound auto fluorescence at 590 nm (red) in HepG2 cell free culture (AID 720684). Further: on the % scale 0 is the no-effect control and ±100 the full control effect. The procedure, abridged: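 Rose Bengal sodium served as the reference for red signal. Test compounds were dispensed into serum-containing MEM (10% FBS) without cells, and plates were read at 540/590 nm.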
A short description of assay [5]: qHTS assay to test for compound auto fluorescence at 460 nm (blue) in HepG2 cell free culture (AID 720685). Further: on the % scale 0 is the no-effect control and ±100 the full control effect. An outline of the steps: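 Cell-free plates of MEM plus 10% FBS received 23 nL compound or DMSO vehicle; blue-channel (405/460 nm) intensity scored against triamterene as reference fluorophore.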
Assay [6] can be described thus: qHTS assay to test for compound auto fluorescence at 535 nm (green) in HepG2 cell free culture (AID 720686). Further: on the % scale 0 is the no-effect control and ±100 the full control effect.
The nature of assay [7]: qHTS assay to test for compound auto fluorescence at 460 nm (blue) in HepG2 cells (AID 720687). Further: on the % scale 0 is the no-effect control and ±100 the full control effect. An outline of the steps: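 HepG2 cells in MEM with 10% FBS, attached overnight at 37 C, were exposed to compound or DMSO for 1 hr at 37 C, 5% CO2. Blue fluorescence was read at 405/460 nm, with triamterene as reference fluorophore.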
Assay [8] can be described thus: qHTS assay to identify small molecule agonists of the RXR signaling pathway - cell viability counter screen (AID 1159529). Further: nearly all actives have a fitted effect of over 50% in size. Further: potency means the concentration at half of the fitted maximal effect. The procedure, abridged:
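RXR-alpha-UAS-bla HEK 293T cells in medium with 2% charcoal-stripped FBS were pre-incubated 5 hr, then compound-treated 16 hr at 37 C. Viability was read by CellTiter-Glo luminescence in the same wells as the beta-lactamase assay, with tetraoctyl ammonium bromide as positive control.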

In assay [9] the target is Nuclear receptor subfamily 1 group I member 3 (Homo sapiens) (UniProt Q14994). Nature of the assay: qHTS assay to identify small molecule agonists of the constitutive androstane receptor (CAR) signaling pathway (AID 1224839). Further: nearly all actives have a fitted effect of over 15% in size. Further: potency means the concentration at half of the fitted maximal effect. The procedure, abridged: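 HepG2 cells stably co-transfected with hCAR and a CYP2B6-2.2kb luciferase reporter; compounds at 15 concentrations with 0.75 uM PK11195 present. After 24 hr at 37 C, luciferase read by ONE-Glo luminescence.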
Chain of Nuclear receptor subfamily 1 group I member 3 (Homo sapiens) (Q14994 whole entry, looked up): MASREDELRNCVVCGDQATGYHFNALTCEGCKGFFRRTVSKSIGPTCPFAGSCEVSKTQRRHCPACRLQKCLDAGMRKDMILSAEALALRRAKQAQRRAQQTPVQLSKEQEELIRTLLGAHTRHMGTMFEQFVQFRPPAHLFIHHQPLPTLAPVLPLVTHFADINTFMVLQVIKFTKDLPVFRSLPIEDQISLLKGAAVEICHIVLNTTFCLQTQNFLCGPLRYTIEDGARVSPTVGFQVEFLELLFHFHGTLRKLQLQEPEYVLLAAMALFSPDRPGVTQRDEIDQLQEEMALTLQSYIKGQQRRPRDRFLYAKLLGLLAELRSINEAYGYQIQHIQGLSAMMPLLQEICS

The nature of assay [10]: qHTS assay to identify small molecule antagonists of the estrogen related receptor signaling pathway with the pleiotropic PPARgamma coactivator (PGC) from Tox21 10K library - cell viability counter screen (AID 1224840; active means well fitted cell-killing curve with a large enough effect in the repeat runs, not every such curve was filed as active; further: nearly all actives have a fitted effect of over 40% in size; further: potency means the concentration at half of the fitted maximal effect). An outline of the steps: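 Fluorescence read-out of CellTiter-Fluor viability reagent, added after cells had been exposed to compound in DMSO for 17.5 h at 37 C; 30 min development at 37 C/5% CO2. Cells: PGC/ERR line, 2,000/well.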

Assay [11] in a line: qHTS assay to identify small molecule agonists of the hypoxia (HIF-1) signaling pathway - cell viability counter screen (AID 1224844; calls by dose curve; further: potency means the concentration at half of the fitted maximal effect; nearly all actives have a fitted effect of over 50% in size). The procedure, abridged:
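CellTiter-Glo luminescence read-out, 30 min RT, taken in the same wells as the beta-lactamase HRE reporter assay; HRE-bla ME-180 cells, 0.5% dialyzed FBS, 17 hr compound treatment at 37C, 5% CO2.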

Assay [12] in a line: qHTS assay to identify small molecule agonists of H2AX - cell viability counter screen (AID 1224847; calls by dose curve; further: nearly all actives have a fitted effect of over 30% in size; further: potency means the concentration at half of the fitted maximal effect). An outline of the steps: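 CHO-K1 cells plated overnight at 37C, then exposed 3 h at 37C to compounds at 15 concentrations (0.76% DMSO final). Viability by CellTiter-Glo luminescence after 30 min at room temperature.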
A short description of assay [13]: qHTS RealTime-Glo MT Cell Viability Assay in HEK293 cells - 16 hour (AID 1224872). Further: nearly all actives have a fitted effect of over 50% in size. Further: potency means the concentration at half of the fitted maximal effect. An outline of the steps:
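Tox21 10K qHTS, HEK293, 600 cells/well, RealTime-Glo reagent co-dispensed with cells; 5 h preincubation, compound by pintool, 37 C, luminescence at 0–40 h.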

Assay [14] can be described thus: qHTS RealTime-Glo MT Cell Viability Assay in HepG2 cells - 8 hour (AID 1224873). Further: nearly all actives have a fitted effect of over 55% in size. Further: potency means the concentration at half of the fitted maximal effect. The procedure, abridged:
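HepG2 cells (600/well) mixed with RealTime-Glo MT reagent, settled 5 h at 37 C/5% CO2 before compound addition. Nonlytic NanoLuc luminescence from viable-cell prosubstrate reduction read repeatedly during 40 h treatment at 37 C.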

A short description of assay [15]: qHTS assay to identify small molecule agonists of the androgen receptor (AR) signaling pathway in the presence of an antagonist - cell viability counter screen (AID 1259379). Further: nearly all actives have a fitted effect of over 25% in size. Further: potency means the concentration at half of the fitted maximal effect. An outline of the steps: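 Viability counter screen: CellTiter-Fluor fluorescence, measured in the same wells as the luciferase read-out. MDA-kb2 cells, 3,000/well, with nilutamide at 3.0uM final and compounds at 15 concentrations, 16 hr at 37C, 0% CO2.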

Assay [16] can be described thus: qHTS assay to identify small molecule agonists of the estrogen receptor beta (ER-beta) signaling pathway - cell viability counter screen (AID 1259380). Further: nearly all actives have a fitted effect of over 30% in size. Further: potency means the concentration at half of the fitted maximal effect. The procedure, abridged: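 Luminescence read-out (CellTiter-Glo, 30 min, room temp) taken in the same wells as the beta-lactamase reporter assay; ER-beta-UAS-bla HEK293T cells exposed to DMSO-dissolved compounds for 16 hr at 37C in 2% charcoal-stripped FBS medium.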

Assay [17] in a line: Human pregnane X receptor (PXR) small molecule agonists, qHTS cell viability counter screen (AID 1346977). Further: nearly all actives have a fitted effect of over 50% in size. Further: potency means the concentration at half of the fitted maximal effect. The procedure, abridged:
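PXR-Luc HepG2 cells (2,000/well, 5% charcoal-stripped FBS) preincubated 5 hr, then exposed to compounds 24 hr at 37 C. Viability read in the same wells by CellTiter-Fluor fluorescence, reagent added at 23 hr, 1 hr incubation.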

Assay [18] is described as follows: Caspase-3/7 induction in CHO-K1 cells by small molecules, qHTS cell viability counter screen (AID 1346979). Further: potency means the concentration at half of the fitted maximal effect; nearly all actives have a fitted effect of over 35% in size. An outline of the steps: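 Wild-type CHO-K1 cells (1,500/well) treated with compound after 5 h plating; after 16 h at 37C, viability read as CellTiter-Fluor fluorescence following 1 h reagent incubation, in the same wells as the caspase read.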
A short description of assay [19]: qHTS assay to identify small molecule antagonists of the progesterone receptor (PR) signaling pathway - cell viability counter screen (AID 1346798). Further: nearly all actives have a fitted effect of over 50% in size. Further: potency means the concentration at half of the fitted maximal effect. The procedure, abridged: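 PR-UAS-bla HEK293T cells, 3,000/well in 2% charcoal-stripped FBS medium, dosed with compounds plus R5020 agonist and incubated 16 h at 37C. Viability then measured in the same wells by CellTiter-Glo luminescence after 30 min at RT.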

Assay [20] deals with Cytochrome P450 3A4 (Homo sapiens) (UniProt P08684). Nature of the assay: Cytochrome P450 Family 3 Subfamily A Member 4 (CYP3A4) small molecule antagonists: luciferase reporter qHTS assay (AID 1671201). An outline of the steps: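 P450-Glo CYP3A4 luminescent assay: compounds preincubated 10 min at room temperature with enzyme and proluciferin substrate, NADPH regeneration added, 1 h room-temperature reaction, stopped with luciferin detection reagent; luminescence read after 20 min. Ketoconazole positive control.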
Chain of Cytochrome P450 3A4 (Homo sapiens) (P08684 whole entry, looked up): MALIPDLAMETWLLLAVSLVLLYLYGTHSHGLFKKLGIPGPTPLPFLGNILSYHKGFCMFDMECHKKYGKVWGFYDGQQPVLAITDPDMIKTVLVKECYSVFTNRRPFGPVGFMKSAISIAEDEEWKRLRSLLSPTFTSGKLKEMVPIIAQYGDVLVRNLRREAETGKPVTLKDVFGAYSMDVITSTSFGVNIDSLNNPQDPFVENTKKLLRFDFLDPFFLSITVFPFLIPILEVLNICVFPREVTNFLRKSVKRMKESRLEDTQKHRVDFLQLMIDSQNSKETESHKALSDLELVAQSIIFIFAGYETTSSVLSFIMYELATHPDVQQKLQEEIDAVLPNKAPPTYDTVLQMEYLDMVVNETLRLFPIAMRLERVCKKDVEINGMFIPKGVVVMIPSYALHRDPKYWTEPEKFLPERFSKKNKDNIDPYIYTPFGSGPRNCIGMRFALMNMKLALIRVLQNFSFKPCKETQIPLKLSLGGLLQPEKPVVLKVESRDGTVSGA

Each structure is given as a SMILES string. A number with no mark means an inactive call. Results filed as inconclusive are left out. Active and inactive are the calls of the source. Unless noted, the call rests on the fitted dose curve; in most records, active means well fitted curve in the direction sought with a large enough effect in the repeat runs; inconclusive means weak or mixed curves; inactive means no such curve, though single readings can be large; an effect the other way counts as inactive or inconclusive.

Take `Cc1ccc(N(SC(F)(Cl)Cl)S(=O)(=O)N(C)C)cc1`: the Potency in [1] is 6.11 µM (active); in assay [8] it was 38.9 µM (active); in [10], 24.3 µM (active); in assay [11] it was 17.4 µM (active); in assay [12], 89.8 µM (active); in assay [13], 5.49 µM (active). The Potency is 21.9 µM (active) in assay [14]; 27.3 µM (active) in assay [15]; 54.5 µM (active) in assay [16]; 43.3 µM (active) in [17]; 4.33 µM (active) in assay [18]. Further, the Potency result in assay [2], in assay [5], in assay [6], in assay [7] and in assay [9] was “inactive” in each case. The compound was classed as inactive in assay [3] and in [4].
Consider `COc1cc(OC)c(OC)cc1C=O`, for which the Potency result in assay [2], in [5], in assay [6], in assay [7], in [8] and in [9] was “inactive” each time. Further, the Potency result in assay [10], in assay [12], in [14] and in [15] was “inactive” throughout. Also, the compound was classed as inactive in assay [3] and in assay [4].
For the compound `O=C(c1ccccc1)C(Cl)Cl`, the Potency result in assay [8], in assay [16], in assay [19] and in assay [20] was “inactive” each time. Moreover, the Potency in [13] was 34.7 µM (active); in [18], 27.3 µM (active).
As for `CNC(=O)Oc1cc(C)c(SC)c(C)c1`, the Potency entry in [8], in assay [10], in assay [12], in [14], in [15] and in assay [19] was “inactive” in each case. Moreover, the Potency entry in [17] is “inactive”. Further, the values for the Potency in assay [9] and in [18] were 61.1 µM (active) and 54.5 µM (active), respectively.
On to `c1ccc2c(c1)Sc1ccccc1N2CC1CN2CCC1CC2` (stereo not drawn), for which the Potency result in assay [2], in assay [5], in assay [6], in assay [7] and in assay [9] was “inactive” each time. Also, the call in assay [3] and in [4] was inactive. The Potency in assay [8] is 19 µM (active); in assay [16], 23.7 µM (active); in assay [19], 21.1 µM (active); in assay [17], 26.6 µM (active); in [18] it was 29.8 µM (active).
With `Cc1ccc2nc3sc(=O)sc3nc2c1`, the activity change, negative = cytotoxicity in assay [8] is -5.08% [at 15.8 µM]; in assay [12] it was 0.633% [at 31.6 µM]; in assay [13], 3.61% [at 15.8 µM]; in assay [15] it was -12.9% [at 19 µM]; in assay [19] it was -19.3% [at 18.9 µM]; in assay [17], -12.4% [at 19 µM]. In addition, the activation in assay [9] was 7.43% [at 19 µM]. Besides, the values for the viability change, negative = cytotoxic in assay [10] and in assay [14] were -9.2% [at 19 µM] and 3.11% [at 15.8 µM], respectively. In addition, the figures for the Potency in assay [11] and in assay [18] were 7.37 µM (active) and 5.8 µM (active), respectively. Also, in assay [20], the activity change, negative = inhibition was 0.418% [at 23.6 µM].
`C[C@]12CC[C@@H](O)C[C@@H]1CC[C@@H]1[C@@H]2CC[C@]2(C)C(=O)CC[C@@H]12`: the Potency in assay [8] was 17.4 µM (active); in assay [11] it was 21.9 µM (active); in assay [12], 101 µM (active); in assay [13] it was 38.9 µM (active); in [16], 27.3 µM (active); in assay [19], 48.6 µM (active). Moreover, the Potency in assay [18] is 61.1 µM (active). In addition, the Potency entry in assay [15] and in [17] was “inactive” each time.
For the compound `O=C1C(I)=CC(=C(c2cc(I)c(O)c(I)c2)c2ccccc2C(=O)O)C=C1I`, the Potency result in assay [2], in assay [5], in assay [6], in [7], in assay [8] and in [9] was “inactive” throughout. Further, the Potency result in [10], in assay [13], in [14], in [15], in assay [17] and in [20] was “inactive” in each case. Also, the compound was called inactive in [3] and in assay [4]. Further, the Potency in assay [16] was 9.44 µM (active).
